# Test results from article PMC5540273 (PLoS ONE, 2017).
# Legend:
# Settings in all cases: concentration: 1 μM,replicates: in singlicate; n = 1
# [1] = tested on: PIP5K1A
# [2] = tested on: PIP5K1C
# [3] = tested on: PIP5K2B
# [4] = tested on: T1, PIP5K2C
# T1 construct: gene PIP4K2C
# [5] = tested on: T2, PKAC-alpha
# T2 construct: gene PRKACA
# [6] = tested on: T3, PKAC-beta
# T3 construct: gene PRKACB
# [7] = tested on: PKMYT1
# [8] = tested on: PKN1
# [9] = tested on: PKN2
# [10] = tested on: PLK1
# 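Further: KINOMEscan kinase panel screen.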
SMILES,%Inh [1],%Inh [2],%Inh [3],%Inh [4],%Inh [5],%Inh [6],%Inh [7],%Inh [8],%Inh [9],%Inh [10]
Cc1ccc2c(-c3ccnc(Nc4ccc(C(F)(F)F)cc4)n3)cnn2n1 [GW819776],15%,0%,0%,82%,14%,20%,0%,0%,0%,25%
Cn1ccc2ncnc(Oc3ccc(NC(=O)Nc4cnn(C(C)(C)C)c4)c(Cl)c3)c21,17%,3%,100%,0%,0%,3%,0%,0%,3%,0%
Cn1ccc2ncnc(Oc3ccc(NC(=O)Nc4ccnc(C(F)(F)F)c4)c(Cl)c3)c21,13%,0%,15%,0%,0%,0%,3%,0%,0%,0%
CS(=O)(=O)Nc1ccc(-c2ccnc3[nH]ccc23)cc1 [GSK993273],57%,29%,55%,89%,84%,85%,0%,21%,18%,0%
CC(C)S(=O)(=O)N1CCN(Cc2ccc3c(c2)nc(NC(=O)c2ccsc2)n3C[C@H](O)c2ccccc2)CC1 [GW635815],0%,15%,35%,24%,0%,27%,8%,6%,25%,0%
CNC(=O)c1ccccc1Nc1nc(Nc2cccc(CS(C)(=O)=O)c2)ncc1C.O=CO [GSK1520489],55%,52%,84%,79%,11%,28%,84%,56%,2%,97.9%
O=C1NCCc2[nH]c(-c3ccncc3)cc21,2%,12%,4%,0%,34%,32%,4%,77%,80%,–
CCOC(=O)N1CCC(n2cnc(-c3ccc(F)cc3)c2-c2ccnc(N)n2)CC1 [SB-219952],0%,32%,2%,94.4%,9%,36%,32%,0%,8%,23%
Cn1ccc2ncnc(Oc3ccc(NC(=O)Nc4cncc(C(F)(F)F)c4)c(Cl)c3)c21,29%,20%,6%,0%,0%,0%,6%,0%,0%,0%
COc1cc2c(Nc3ccc(NC(=O)c4ccccc4)cc3)ncnc2cc1OCCCN1CCOCC1 [GSK301329],0%,27%,14%,0%,3%,14%,1%,0%,0%,0%
c1ccc(Oc2ccc(Nc3ccnc4ccc(-c5ccccn5)cc34)cc2)cc1 [GW407034],6%,23%,25%,28%,0%,8%,11%,28%,0%,0%
C[C@@H]1CNc2c(sc3ccc4nc(-c5ccc(O)cc5)ccc4c23)C(=O)N1,3%,18%,78%,13%,4%,5%,2%,0%,16%,0%
CCn1c(-c2nonc2N)nc2cncc(Br)c21 [SB-738004],54%,53%,28%,38%,11%,0%,6%,0%,4%,18%
CC(=O)c1c(-c2ccncc2)[nH]c(-c2ccncc2)c1C [GW493036],50%,91.1%,19%,16%,0%,47%,0%,16%,0%,18%
CCn1c(-c2nonc2N)nc2cncc(CNC3CCNCC3)c21.Cl [SB-747651],0%,25%,0%,22%,85%,83%,3%,39%,0%,0%
CC(C)c1nc(-c2cccc(NS(=O)(=O)c3ccccc3)c2)c(-c2ccnc(Nc3ccc4c(c3)CN(C)CC4)n2)s1 [GSK1649598],0%,0%,20%,65%,0%,0%,0%,43%,0%,0%
COc1cccc(OC)c1C(=O)Nc1cccc(-c2nn3ccccc3c2-c2ccnc(Nc3cccc(F)c3)n2)c1 [GSK361065],0%,0%,0%,0%,23%,0%,5%,0%,13%,0%

SMILES,%Inh [1],%Inh [2],%Inh [3],%Inh [4],%Inh [5],%Inh [6],%Inh [7],%Inh [8],%Inh [9],%Inh [10]
Cc1ccc(Nc2ccnc(Nc3ccc4c(c3)CS(=O)(=O)C4)n2)cc1O.Cl [GW579362],29%,39%,80%,90%,7%,0%,0%,11%,0%,0%
C[C@@H](Oc1cc(-n2cnc3cc(-c4ccncc4)ccc32)sc1C(N)=O)c1ccccc1Cl [GSK479719],0%,58%,21%,29%,0%,0%,0%,15%,44%,–
Cn1ccc2ncnc(Oc3ccc(NC(=O)Nc4cccc(C(F)(F)F)c4)c(Cl)c3)c21,0%,48%,2%,0%,0%,0%,0%,0%,0%,0%
COc1cccc(CNC(=O)NC2CCN(c3ccnc(Nc4cc(OC)c(OC)c(OC)c4)n3)C2)c1 (stereo not drawn) [GSK1379765],52%,68%,14%,90.3%,0%,0%,8%,36%,0%,0%
CSc1nccc(-c2c(-c3ccc(F)cc3)ncn2CCCN2CCOCC2)n1.Cl [SB-217146],0%,0%,0%,0%,14%,19%,0%,0%,0%,33%
O=C(Nc1cccc(C(F)(F)F)c1)c1cccc(Oc2ccc3nccn3n2)c1,0%,17%,14%,10%,17%,7%,9%,81%,0%,50%
CCCC(=O)Nc1n[nH]c2ncccc12 [SB-601436],24%,0%,39%,0%,0%,10%,0%,0%,9%,0%
C[C@@H](Oc1cc(-n2cnc3ccc(-c4ccncc4)cc32)sc1C(N)=O)c1ccccc1Cl [GSK483724],0%,85%,13%,81%,13%,5%,0%,17%,10%,–
Cl.Cl.NC[C@H](CC1CCCCC1)NC(=O)c1ccc(-c2ccnc3[nH]ccc23)s1 [GSK1581428],47%,41%,75%,25%,99.7%,99.9%,0%,52%,99%,2%
CC(=O)Nc1ccc(-c2cc3ncnc(SCC(=O)O)c3s2)cc1,0%,70%,0%,46%,0%,0%,25%,12%,5%,0%
Cn1cc(-c2cccc3c(N)c(C(N)=O)nnc23)cn1,0%,5%,0%,7%,0%,16%,9%,0%,23%,14%
FC(F)(F)c1cc(Br)cc(Nc2nccc(-c3cnn4ncccc34)n2)c1 [GW810578],0%,3%,0%,94.2%,17%,0%,1%,12%,27%,9%
COC(=O)c1cccc(NC(=O)NC2CCN(c3ccnc(NCc4ccc(F)cc4)n3)CC2)c1 [GSK1379860],0%,20%,19%,2%,0%,0%,0%,32%,0%,0%
CS(=O)(=O)c1cccc(CNc2nc(Nc3ccc4c(c3)[C@@H]3C[C@@H]4CNC3=O)ncc2C(F)(F)F)c1,52%,48%,93.3%,52%,0%,0%,0%,56%,22%,0%
CC(=O)Nc1nc2cnc(Nc3cc(NC(=O)c4cccc(CC(C)(C)C#N)c4)ccc3C)nc2s1,0%,4%,33%,53%,13%,0%,20%,21%,0%,7%
O=C(NCC1CC1)c1ccc(-c2cc(C(=O)NC3CC3)ccc2F)cc1 [GW810445],54%,0%,0%,22%,7%,0%,0%,0%,0%,6%
COc1cc2ncn(-c3cc(OCC4CCCCC4)c(C(N)=O)s3)c2cc1OC [GSK204559],0%,61%,12%,11%,9%,0%,2%,24%,0%,–
